Reference: the supplement of paper PMC13380429

Test system: Vero E6 infected with SARS-CoV-2
Test: inhibition of SARS-CoV-2 cytopathic effect; higher = more antiviral protection, active = above 15
Conditions: 48 h

Measured: inhibition of SARS-CoV-2 cytopathic effect

CN1C(=O)N(c2cc(Cl)cc(Cl)c2)C(=O)[C@@]1(C)Cc1ccc(Br)cc1
inactive: 1 nM -0.07% | 8.33 nM -0.29% | 100 nM -0.15% | 833.33 nM -1.61% | 10000 nM -5.8%

NCC(=O)N[C@@H](CCC(N)=O)C(=O)O
inactive: 1 nM 0.35% | 8.33 nM -1.25% | 100 nM -2.03% | 833.33 nM 2.57% | 10000 nM -2.42%

Cc1c(Cl)cccc1Nc1ccccc1C(=O)O [tolfenamic-acid]
inactive: 1 nM -1.57% | 8.33 nM -0.57% | 100 nM 1.25% | 833.33 nM 0.34% | 10000 nM -0.7%

O=C(O)Cc1ccc(OCc2ccccc2)c(Cl)c1 [benzofenac]
inactive: 1 nM -0.05% | 8.33 nM 4.15% | 100 nM 1.74% | 833.33 nM 1.88% | 10000 nM 0.27%

CN1C(=O)OC(C)(C)C1=O [trimethadione]
inactive: 1 nM -3.89% | 8.33 nM -1.8% | 100 nM -2.46% | 833.33 nM -3.14% | 10000 nM -1.97%

O=C(O)c1ccccc1-c1ccc(C(F)(F)F)cc1 [xenalipin]
inactive: 1 nM -4.08% | 8.33 nM 1.65% | 100 nM 4.8% | 833.33 nM 4.27% | 10000 nM -2.23%

O=C(C1CC1)N1CC[C@@H](Cc2n[nH]c(=O)n2-c2ccc(-c3ccc4occc4c3)cc2)C1
inactive: 1 nM -1.12% | 8.33 nM -1.14% | 100 nM -1.43% | 833.33 nM -0.64% | 10000 nM -4.48%

CO/N=C(\C(=O)N[C@@H]1C(=O)N2C(C(=O)O)=C(COC(N)=O)CS[C@H]12)c1ccco1
inactive: 1 nM -0.51% | 8.33 nM 1.54% | 100 nM 0.59% | 833.33 nM 0.24% | 10000 nM -0.24%
